How the values were obtained:
Assay in all cases: DAPPL (digital affinity profiling via proximity ligation, sequencing); 10 mM Tris-HCl pH 7.5, 50 mM NaCl, 1 mM DTT, 4% glycerol, room temperature, 30 min; GST-TFs on glutathione beads, 16-mer random dsDNA library, 0.1% formaldehyde crosslink after washing; high values mean tight binding
FLI1 = biological target: T1, FLI1 (Homo sapiens, UniProt Q01543 1-452); settings: protein: recombinant; tags: N-terminal GST; dsDNA, one strand shown
T1 sequence: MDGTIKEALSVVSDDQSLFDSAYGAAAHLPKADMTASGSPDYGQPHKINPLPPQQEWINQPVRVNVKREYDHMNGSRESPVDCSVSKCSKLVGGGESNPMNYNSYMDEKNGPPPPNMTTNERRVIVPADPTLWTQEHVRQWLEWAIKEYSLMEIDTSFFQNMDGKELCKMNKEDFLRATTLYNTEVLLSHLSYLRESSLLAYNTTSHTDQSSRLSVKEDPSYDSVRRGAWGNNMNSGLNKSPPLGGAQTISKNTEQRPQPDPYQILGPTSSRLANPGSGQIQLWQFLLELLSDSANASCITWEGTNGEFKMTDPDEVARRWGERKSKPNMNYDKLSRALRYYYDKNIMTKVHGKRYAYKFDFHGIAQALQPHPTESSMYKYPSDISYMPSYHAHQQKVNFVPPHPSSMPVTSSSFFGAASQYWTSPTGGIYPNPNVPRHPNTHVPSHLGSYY
Summary of the method: (§1)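 Binding signal is given per hexamer as its read frequency for a factor divided by its frequency in the tag-only sample. GST-fused human transcription factors were expressed in yeast, captured on glutathione beads, barcoded with DNA and pooled with that sample, then incubated with 200 nmole of a 16-mer random double-stranded DNA library in Tris/NaCl/DTT/glycerol buffer for 30 min at room temperature. The pools were then washed, crosslinked, proximity-ligated, amplified by PCR and sequenced on an Illumina NextSeq500.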

ELK1 = biological target: T2, ELK1 (Homo sapiens, UniProt P19419 1-428); settings: protein: recombinant; tags: N-terminal GST; dsDNA, one strand shown
T2 sequence: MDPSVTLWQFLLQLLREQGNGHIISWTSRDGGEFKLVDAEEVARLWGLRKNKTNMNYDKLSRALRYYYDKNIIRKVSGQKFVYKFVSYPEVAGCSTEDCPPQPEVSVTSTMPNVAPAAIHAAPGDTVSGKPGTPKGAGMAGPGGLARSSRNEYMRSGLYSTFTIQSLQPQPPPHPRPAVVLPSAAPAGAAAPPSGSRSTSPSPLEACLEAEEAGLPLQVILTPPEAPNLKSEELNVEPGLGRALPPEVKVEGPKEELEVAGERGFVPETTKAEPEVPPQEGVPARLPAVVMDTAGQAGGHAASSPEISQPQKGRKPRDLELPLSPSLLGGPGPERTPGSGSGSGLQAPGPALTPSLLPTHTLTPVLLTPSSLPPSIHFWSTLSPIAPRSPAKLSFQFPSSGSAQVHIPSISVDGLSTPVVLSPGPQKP
Summary of the method: as §1

GABPA = biological target: T3, GABPA (Homo sapiens, UniProt Q06546 1-454); settings: protein: recombinant; tags: N-terminal GST; dsDNA, one strand shown
T3 sequence: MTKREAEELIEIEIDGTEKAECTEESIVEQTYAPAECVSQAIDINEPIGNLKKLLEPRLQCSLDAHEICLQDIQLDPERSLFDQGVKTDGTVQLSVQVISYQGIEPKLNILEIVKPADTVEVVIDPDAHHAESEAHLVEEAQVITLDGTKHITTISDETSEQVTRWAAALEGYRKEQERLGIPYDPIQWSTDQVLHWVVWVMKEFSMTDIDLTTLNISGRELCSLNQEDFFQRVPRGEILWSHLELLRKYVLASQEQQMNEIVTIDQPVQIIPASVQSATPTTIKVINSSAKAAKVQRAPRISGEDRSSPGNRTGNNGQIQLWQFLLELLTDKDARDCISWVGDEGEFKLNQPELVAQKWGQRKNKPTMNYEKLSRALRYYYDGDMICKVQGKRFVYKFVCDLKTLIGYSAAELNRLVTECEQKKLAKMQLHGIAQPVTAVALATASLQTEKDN
Summary of the method: as §1

ERG = biological target: T4, ERG (Homo sapiens, UniProt P11308 1-479); settings: protein: recombinant; tags: N-terminal GST; dsDNA, one strand shown
T4 sequence: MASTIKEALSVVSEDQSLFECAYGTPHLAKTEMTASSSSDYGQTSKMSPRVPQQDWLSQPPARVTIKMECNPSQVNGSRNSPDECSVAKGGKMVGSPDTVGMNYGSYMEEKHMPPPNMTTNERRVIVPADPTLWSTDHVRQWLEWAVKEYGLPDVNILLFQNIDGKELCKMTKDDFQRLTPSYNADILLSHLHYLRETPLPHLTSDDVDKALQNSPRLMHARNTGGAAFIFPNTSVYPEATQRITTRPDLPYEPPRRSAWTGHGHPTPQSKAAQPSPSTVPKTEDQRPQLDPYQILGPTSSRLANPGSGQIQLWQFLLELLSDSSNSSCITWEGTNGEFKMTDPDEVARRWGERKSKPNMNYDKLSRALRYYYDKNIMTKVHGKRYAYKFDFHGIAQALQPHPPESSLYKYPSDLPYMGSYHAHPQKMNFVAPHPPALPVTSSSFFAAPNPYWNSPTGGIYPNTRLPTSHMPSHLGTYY
Summary of the method: as §1

ELF1 = ELF1 (Homo sapiens, UniProt P32519 1-619); settings: protein: recombinant; tags: N-terminal GST; dsDNA, one strand shown
ELF1, sequence (P32519 whole entry): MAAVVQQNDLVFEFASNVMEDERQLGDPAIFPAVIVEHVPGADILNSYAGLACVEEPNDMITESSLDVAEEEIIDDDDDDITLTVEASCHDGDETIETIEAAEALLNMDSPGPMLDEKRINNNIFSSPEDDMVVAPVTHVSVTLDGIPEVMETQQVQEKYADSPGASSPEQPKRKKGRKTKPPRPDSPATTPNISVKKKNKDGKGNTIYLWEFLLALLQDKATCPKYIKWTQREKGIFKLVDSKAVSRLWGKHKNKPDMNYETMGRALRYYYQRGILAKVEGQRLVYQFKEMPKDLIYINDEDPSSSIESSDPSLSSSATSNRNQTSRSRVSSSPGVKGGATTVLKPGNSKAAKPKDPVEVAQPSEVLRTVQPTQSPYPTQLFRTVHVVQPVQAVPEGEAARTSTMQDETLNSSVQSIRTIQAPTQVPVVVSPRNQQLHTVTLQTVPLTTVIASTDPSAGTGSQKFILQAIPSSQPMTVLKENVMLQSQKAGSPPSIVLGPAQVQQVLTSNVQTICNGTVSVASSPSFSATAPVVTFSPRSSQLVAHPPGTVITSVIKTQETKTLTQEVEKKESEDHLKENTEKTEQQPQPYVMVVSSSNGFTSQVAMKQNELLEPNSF
Summary of the method: as §1

EHF = biological target: T5, EHF (Homo sapiens, UniProt Q9NZC4 1-300); settings: protein: recombinant; tags: N-terminal GST; dsDNA, one strand shown
T5 sequence: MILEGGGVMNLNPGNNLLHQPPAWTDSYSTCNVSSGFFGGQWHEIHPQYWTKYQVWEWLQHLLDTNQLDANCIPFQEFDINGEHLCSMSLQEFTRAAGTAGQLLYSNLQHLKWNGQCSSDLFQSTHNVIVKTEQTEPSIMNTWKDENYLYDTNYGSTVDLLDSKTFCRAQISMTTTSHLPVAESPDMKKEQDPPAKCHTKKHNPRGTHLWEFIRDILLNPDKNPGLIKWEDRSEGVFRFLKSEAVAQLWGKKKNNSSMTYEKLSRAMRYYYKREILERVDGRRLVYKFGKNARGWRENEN
Summary of the method: as §1

SPI1 = SPI1 (Homo sapiens, UniProt P17947 1-270); settings: protein: recombinant; tags: N-terminal GST; dsDNA, one strand shown
Summary of the method: as §1

SPIB = SPIB (Homo sapiens, UniProt Q01892 1-262); settings: protein: recombinant; tags: N-terminal GST; dsDNA, one strand shown
SPIB, sequence (Q01892 whole entry): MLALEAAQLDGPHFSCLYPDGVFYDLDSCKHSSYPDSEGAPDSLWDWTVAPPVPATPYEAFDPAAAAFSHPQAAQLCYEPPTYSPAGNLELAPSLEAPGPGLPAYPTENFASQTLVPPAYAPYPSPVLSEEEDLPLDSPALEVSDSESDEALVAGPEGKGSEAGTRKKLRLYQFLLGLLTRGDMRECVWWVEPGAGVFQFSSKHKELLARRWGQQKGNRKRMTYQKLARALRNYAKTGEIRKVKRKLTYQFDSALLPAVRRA
Summary of the method: as §1

ELK3 = biological target: T6, ELK3 (Homo sapiens, UniProt P41970 1-407); settings: protein: recombinant; tags: N-terminal GST; dsDNA, one strand shown
T6 sequence: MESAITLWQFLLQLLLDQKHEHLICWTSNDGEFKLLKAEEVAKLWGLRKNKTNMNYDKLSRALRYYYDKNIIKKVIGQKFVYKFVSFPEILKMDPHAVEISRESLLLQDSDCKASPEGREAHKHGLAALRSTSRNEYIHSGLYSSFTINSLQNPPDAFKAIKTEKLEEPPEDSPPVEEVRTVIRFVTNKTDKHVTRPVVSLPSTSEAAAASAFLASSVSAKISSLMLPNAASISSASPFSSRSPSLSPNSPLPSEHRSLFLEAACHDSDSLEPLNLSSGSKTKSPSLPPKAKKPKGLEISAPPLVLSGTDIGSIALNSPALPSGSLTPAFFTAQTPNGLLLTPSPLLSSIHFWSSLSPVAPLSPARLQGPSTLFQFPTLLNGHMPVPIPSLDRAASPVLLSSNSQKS
Summary of the method: as §1

FEV = biological target: T7, FEV (Homo sapiens, UniProt Q99581 1-238); settings: protein: recombinant; tags: N-terminal GST; dsDNA, one strand shown
T7 sequence: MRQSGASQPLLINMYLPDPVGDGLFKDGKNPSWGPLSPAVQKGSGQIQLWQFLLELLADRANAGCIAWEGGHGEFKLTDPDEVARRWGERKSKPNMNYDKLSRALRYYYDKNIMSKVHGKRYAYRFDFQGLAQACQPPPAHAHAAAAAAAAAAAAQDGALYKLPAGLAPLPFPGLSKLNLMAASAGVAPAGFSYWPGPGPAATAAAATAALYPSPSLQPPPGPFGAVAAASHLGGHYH
Summary of the method: as §1

ETV5 = ETV5 (Homo sapiens, UniProt P41161 1-510); settings: protein: recombinant; tags: N-terminal GST; dsDNA, one strand shown
ETV5, sequence (P41161 whole entry): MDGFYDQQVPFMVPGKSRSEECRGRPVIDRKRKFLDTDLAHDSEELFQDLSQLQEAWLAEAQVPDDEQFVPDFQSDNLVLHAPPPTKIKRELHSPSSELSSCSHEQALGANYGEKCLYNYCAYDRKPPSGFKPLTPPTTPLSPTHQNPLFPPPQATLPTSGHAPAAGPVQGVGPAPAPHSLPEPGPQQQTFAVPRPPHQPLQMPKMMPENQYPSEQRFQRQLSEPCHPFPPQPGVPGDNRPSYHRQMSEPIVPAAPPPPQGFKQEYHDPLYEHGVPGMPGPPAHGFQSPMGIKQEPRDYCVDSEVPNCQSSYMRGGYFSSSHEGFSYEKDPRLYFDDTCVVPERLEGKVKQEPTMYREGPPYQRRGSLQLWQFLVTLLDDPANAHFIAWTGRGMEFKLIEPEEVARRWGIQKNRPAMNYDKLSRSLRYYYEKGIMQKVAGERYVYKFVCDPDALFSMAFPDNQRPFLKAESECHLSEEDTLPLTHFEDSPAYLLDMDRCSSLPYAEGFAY
Summary of the method: as §1

HSF1 = HSF1 (Homo sapiens, UniProt Q00613 1-529); settings: protein: recombinant; tags: N-terminal GST; chain copies: 3; dsDNA, one strand shown
HSF1, sequence (Q00613 whole entry): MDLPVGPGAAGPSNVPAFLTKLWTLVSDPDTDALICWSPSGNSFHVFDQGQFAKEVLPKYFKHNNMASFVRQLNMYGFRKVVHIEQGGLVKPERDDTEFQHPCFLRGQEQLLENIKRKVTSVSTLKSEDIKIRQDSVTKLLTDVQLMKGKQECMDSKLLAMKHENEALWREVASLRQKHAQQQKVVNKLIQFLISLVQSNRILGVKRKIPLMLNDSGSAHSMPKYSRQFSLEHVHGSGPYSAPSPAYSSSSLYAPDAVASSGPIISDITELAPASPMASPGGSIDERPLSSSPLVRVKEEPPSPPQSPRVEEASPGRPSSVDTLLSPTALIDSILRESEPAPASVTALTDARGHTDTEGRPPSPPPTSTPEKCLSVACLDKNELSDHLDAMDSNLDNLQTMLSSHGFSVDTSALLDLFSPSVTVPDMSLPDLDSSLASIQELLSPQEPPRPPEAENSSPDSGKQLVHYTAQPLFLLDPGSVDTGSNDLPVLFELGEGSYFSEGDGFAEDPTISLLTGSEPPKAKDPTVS
Summary of the method: as §1

SPIC = biological target: T8, SPIC (Homo sapiens, UniProt Q8N5J4 1-248); settings: protein: recombinant; tags: N-terminal GST; dsDNA, one strand shown
T8 sequence: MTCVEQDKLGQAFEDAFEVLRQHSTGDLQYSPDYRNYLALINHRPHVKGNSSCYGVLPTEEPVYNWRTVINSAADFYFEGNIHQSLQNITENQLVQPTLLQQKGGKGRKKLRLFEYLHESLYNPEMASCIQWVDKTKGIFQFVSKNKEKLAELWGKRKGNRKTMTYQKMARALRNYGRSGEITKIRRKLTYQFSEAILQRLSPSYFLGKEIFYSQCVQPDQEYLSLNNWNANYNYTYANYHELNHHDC
Summary of the method: as §1

ELF4 = ELF4 (Homo sapiens, UniProt Q99607 1-663); settings: protein: recombinant; tags: N-terminal GST; dsDNA, one strand shown
ELF4, sequence (Q99607 whole entry): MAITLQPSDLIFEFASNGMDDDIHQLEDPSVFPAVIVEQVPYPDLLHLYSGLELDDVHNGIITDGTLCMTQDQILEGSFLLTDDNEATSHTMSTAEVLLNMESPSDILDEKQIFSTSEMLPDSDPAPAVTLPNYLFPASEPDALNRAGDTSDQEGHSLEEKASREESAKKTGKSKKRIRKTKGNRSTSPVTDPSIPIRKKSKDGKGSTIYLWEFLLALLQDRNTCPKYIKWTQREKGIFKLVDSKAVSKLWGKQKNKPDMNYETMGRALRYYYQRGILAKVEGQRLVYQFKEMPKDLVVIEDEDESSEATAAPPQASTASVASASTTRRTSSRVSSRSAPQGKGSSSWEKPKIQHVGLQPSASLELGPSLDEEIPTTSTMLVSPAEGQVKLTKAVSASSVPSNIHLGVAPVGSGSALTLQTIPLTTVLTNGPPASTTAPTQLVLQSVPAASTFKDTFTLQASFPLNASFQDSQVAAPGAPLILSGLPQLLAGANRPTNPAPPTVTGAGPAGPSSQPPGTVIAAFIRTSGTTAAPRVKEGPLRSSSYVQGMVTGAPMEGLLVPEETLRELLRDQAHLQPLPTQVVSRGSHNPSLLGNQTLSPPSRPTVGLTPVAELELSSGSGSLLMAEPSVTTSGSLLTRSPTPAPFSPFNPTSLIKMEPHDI
Summary of the method: as §1

ELK4 = biological target: T9, ELK4 (Homo sapiens, UniProt P28324-2 1-405); settings: protein: recombinant; tags: N-terminal GST; dsDNA, one strand shown
T9 sequence: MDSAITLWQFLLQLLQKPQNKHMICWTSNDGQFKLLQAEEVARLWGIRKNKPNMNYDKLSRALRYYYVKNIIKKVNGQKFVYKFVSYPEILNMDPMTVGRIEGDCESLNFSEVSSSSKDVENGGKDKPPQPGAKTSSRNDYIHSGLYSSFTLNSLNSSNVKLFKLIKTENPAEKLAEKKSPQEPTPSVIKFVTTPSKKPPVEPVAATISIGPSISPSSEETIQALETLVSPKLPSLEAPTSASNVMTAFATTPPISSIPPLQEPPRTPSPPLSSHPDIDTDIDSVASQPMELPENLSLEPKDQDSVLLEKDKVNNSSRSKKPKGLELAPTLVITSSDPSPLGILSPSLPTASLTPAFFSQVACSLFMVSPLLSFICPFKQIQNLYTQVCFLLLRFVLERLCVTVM
Summary of the method: as §1

ETV2 = biological target: T10, ETV2 (Homo sapiens, UniProt O00321 1-342); settings: protein: recombinant; tags: N-terminal GST; dsDNA, one strand shown
T10 sequence: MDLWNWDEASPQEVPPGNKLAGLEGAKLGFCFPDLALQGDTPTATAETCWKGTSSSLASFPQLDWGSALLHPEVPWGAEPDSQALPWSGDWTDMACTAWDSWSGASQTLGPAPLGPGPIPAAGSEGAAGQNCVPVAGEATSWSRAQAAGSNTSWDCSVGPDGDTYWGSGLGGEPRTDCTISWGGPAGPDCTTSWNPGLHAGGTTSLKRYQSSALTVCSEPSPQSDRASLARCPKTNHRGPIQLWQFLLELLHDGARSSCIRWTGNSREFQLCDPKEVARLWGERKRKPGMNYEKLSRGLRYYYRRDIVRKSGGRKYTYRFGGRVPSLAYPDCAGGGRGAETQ
Summary of the method: as §1

ELF3 = biological target: T11, ELF3 (Homo sapiens, UniProt P78545 1-371); settings: protein: recombinant; tags: N-terminal GST; dsDNA, one strand shown
T11 sequence: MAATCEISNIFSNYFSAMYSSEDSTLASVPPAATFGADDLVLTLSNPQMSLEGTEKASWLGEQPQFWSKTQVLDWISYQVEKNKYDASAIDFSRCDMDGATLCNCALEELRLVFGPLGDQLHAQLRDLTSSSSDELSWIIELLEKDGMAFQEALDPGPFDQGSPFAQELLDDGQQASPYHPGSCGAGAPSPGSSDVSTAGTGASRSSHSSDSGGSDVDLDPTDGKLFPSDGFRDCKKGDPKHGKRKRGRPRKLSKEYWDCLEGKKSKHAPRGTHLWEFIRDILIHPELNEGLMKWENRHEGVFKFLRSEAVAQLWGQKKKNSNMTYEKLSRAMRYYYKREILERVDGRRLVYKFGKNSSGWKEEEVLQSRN
Summary of the method: as §1

CRX = CRX (Homo sapiens, UniProt O43186 1-299); settings: protein: recombinant; tags: N-terminal GST; dsDNA, one strand shown
CRX, sequence (O43186 whole entry): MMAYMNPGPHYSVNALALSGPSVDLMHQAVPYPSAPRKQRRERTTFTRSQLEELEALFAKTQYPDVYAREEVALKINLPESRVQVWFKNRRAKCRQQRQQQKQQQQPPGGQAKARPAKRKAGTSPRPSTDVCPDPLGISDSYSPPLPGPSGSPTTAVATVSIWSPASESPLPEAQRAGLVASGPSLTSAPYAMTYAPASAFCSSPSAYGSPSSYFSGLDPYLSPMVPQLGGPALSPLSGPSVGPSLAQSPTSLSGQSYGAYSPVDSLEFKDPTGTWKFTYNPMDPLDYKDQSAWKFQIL
Summary of the method: as §1

ETV1 = ETV1 (Homo sapiens, UniProt P50549 1-477); settings: protein: recombinant; tags: N-terminal GST; dsDNA, one strand shown
ETV1, sequence (P50549 whole entry): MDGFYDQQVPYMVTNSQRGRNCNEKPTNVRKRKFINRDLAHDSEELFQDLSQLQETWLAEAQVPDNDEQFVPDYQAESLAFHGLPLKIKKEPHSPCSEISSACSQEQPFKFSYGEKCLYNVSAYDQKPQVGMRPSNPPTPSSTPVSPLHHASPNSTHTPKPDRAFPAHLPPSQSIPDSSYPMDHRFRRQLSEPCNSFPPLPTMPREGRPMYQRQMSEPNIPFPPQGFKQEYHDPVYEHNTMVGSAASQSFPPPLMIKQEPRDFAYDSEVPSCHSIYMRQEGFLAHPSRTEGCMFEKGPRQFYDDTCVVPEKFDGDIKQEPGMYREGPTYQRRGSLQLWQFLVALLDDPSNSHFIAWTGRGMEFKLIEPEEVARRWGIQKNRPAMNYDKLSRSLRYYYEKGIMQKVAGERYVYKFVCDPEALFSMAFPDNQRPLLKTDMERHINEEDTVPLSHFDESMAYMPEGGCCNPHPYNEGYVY
Summary of the method: as §1

GCCCTA
binding signal (FLI1): 1.29 fold enrichment (6-mer frequency, TF over GST control) | binding signal (ELK1): 1.24 fold enrichment (6-mer frequency, TF over GST control) | binding signal (GABPA): 1.21 fold enrichment (6-mer frequency, TF over GST control) | binding signal (ERG): 1.15 fold enrichment (6-mer frequency, TF over GST control) | binding signal (ELF1): 1.19 fold enrichment (6-mer frequency, TF over GST control) | binding signal (EHF): 1.12 fold enrichment (6-mer frequency, TF over GST control) | binding signal (SPI1): 1.19 fold enrichment (6-mer frequency, TF over GST control) | binding signal (SPIB): 1.28 fold enrichment (6-mer frequency, TF over GST control) | binding signal (ELK3): 1.19 fold enrichment (6-mer frequency, TF over GST control) | binding signal (FEV): 1.28 fold enrichment (6-mer frequency, TF over GST control) | binding signal (ETV5): 1.16 fold enrichment (6-mer frequency, TF over GST control) | binding signal (HSF1): 1.13 fold enrichment (6-mer frequency, TF over GST control) | binding signal (SPIC): 1.18 fold enrichment (6-mer frequency, TF over GST control) | binding signal (ELF4): 1.24 fold enrichment (6-mer frequency, TF over GST control) | binding signal (ELK4): 1.24 fold enrichment (6-mer frequency, TF over GST control) | binding signal (ETV2): 1.06 fold enrichment (6-mer frequency, TF over GST control) | binding signal (ELF3): 1.19 fold enrichment (6-mer frequency, TF over GST control) | binding signal (CRX): 1.27 fold enrichment (6-mer frequency, TF over GST control) | binding signal (ETV1): 1.06 fold enrichment (6-mer frequency, TF over GST control)

Reference: article PMC7862700, “An all-to-all approach to the identification of sequence-specific readers for epigenetic DNA modifications on cytosine”
